Experimental data: PubChem BioAssay (NCI)
This is part of a sample that, as a whole, favours compounds with a hit. Of some 79,000 tested, about 15% had one in any assay. A number with no mark means an inactive call. Active and inactive are the calls of the source. No stated cut-off is given here; in the data, active means growth inhibition above about 70%; inactive means the rest.

Key:
[1] = NCI Yeast Anticancer Drug Screen. Data for the rad50 strain (AID 155);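 further: 0% = growth of vehicle-only cultures of the same strain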; conditions: S. cerevisiae rad50 strain growth inhibition, hits give high values
Summary of the method: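 Growth of the mutant yeast was measured after compound exposure and referenced to vehicle-treated cultures.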

[2] = NCI Yeast Anticancer Drug Screen. Data for the mec2-1 strain (AID 157); conditions: S. cerevisiae mec2-1 strain, hits give high values
Summary of the method: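 mec2-1 yeast strain, carrying an alteration in DNA damage repair or cell cycle control, was exposed to compounds; growth inhibition was measured relative to vehicle-treated controls.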

[3] = NCI Yeast Anticancer Drug Screen. Data for the sgs1 mgt1 strain (AID 161);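 further: 0% = growth of cultures given vehicle only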; conditions: S. cerevisiae sgs1 mgt1 strain, hits give high values
Summary of the method: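 This yeast growth screen uses a strain with defined DNA-repair lesions; compound-treated growth is compared with vehicle-treated growth.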

[4] = NCI Yeast Anticancer Drug Screen. Data for the cln2 rad14 strain (AID 165);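 further: 0% = growth equal to vehicle treated cultures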; conditions: S. cerevisiae cln2 rad14 strain, hits give high values
Summary of the method: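 Yeast carrying cln2 and rad14 alterations (cell cycle control and DNA damage repair) were exposed to compounds. Growth inhibition was measured against vehicle-treated controls.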

[5] = NCI Yeast Anticancer Drug Screen. Data for the bub3 strain (AID 167); conditions: S. cerevisiae bub3 mutant strain, hits give high values
Summary of the method: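 Whole-cell yeast assay. The mutant strain was incubated with compounds, and growth inhibition was determined by comparison with vehicle-treated cells.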

[6] = NCI Yeast Anticancer Drug Screen. Data for the mlh1 rad18 strain (AID 175); conditions: S. cerevisiae mlh1 rad18 strain growth inhibition, hits give high values
Summary of the method: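 Growth inhibition of the yeast strain was measured after compound exposure and expressed relative to vehicle-treated controls. The strain carries defined defects in DNA damage repair.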

[7] = at 5.0 µM (retest, dose inferred, filed as 0.5)
[8] = at 50.0 µM (retest, dose inferred, filed as 5.0)

| Compound | growth inhibition [1, 7] | growth inhibition [1, 8] | growth inhibition ([1]; at 50.0 µM) | growth inhibition [2, 7] | growth inhibition [2, 8] | growth inhibition ([2]; at 50.0 µM) | growth inhibition [3, 7] | growth inhibition [3, 8] | growth inhibition ([3]; at 50.0 µM) | growth inhibition [4, 7] | growth inhibition [4, 8] | growth inhibition ([4]; at 50.0 µM) | growth inhibition [5, 7] | growth inhibition [5, 8] | growth inhibition ([5]; at 50.0 µM) | growth inhibition [6, 7] | growth inhibition [6, 8] | growth inhibition ([6]; at 50.0 µM) |
| --- | --- | --- | --- | --- | --- | --- | --- | --- | --- | --- | --- | --- | --- | --- | --- | --- | --- | --- |
| COc1ccc(CC2C(=O)NC(C)C(=O)N(C)C3C(=O)N(C)C(Cc4ccc(O)c(c4)Oc4ccc(cc4)C3O)C(=O)NC(C)C(=O)NC(C)C(=O)N2C)cc1 (stereo not given) (tested in a mixture with another compound) | 31% | 99% (active) | 83.2% (active) | 28% | 100% (active) | 78% (active) | 37% | 99% (active) | 86.3% (active) | 41% | 98% (active) | 78.5% (active) | 34% | 99% (active) | 83.3% (active) | 32% | 98% (active) | 69.3% |
| CN1C(=O)C23CC4=CC=CC(O)C4N2C(=O)C1(CO)SS3 (stereo not given) | 99% (active) | 99% (active) | 92.8% (active) | 99% (active) | 100% (active) | 95% (active) | 99% (active) | 100% (active) | 93.2% (active) | 99% (active) | 99% (active) | 92.5% (active) | 99% (active) | 99% (active) | 93.5% (active) | 99% (active) | 99% (active) | 93.5% (active) |
| [Se]C1=NCCN1 | 6% | 53% | 94.6% (active) | 7% | 34% | 92.3% (active) | 3% | 39% | 95.6% (active) | 6% | 48% | 77.8% (active) | 4% | 96% (active) | 84% (active) | 6% | 89% (active) | 92.2% (active) |
| CC(=O)[O][Hg][c]1c(C)c(C)cc(C)c1C | 99% (active) | 96% (active) | 90.1% (active) | 100% (active) | 98% (active) | 91.2% (active) | 99% (active) | 98% (active) | 87.7% (active) | 99% (active) | 98% (active) | 85.7% (active) | 99% (active) | 97% (active) | 84.2% (active) | 99% (active) | 96% (active) | 76.2% (active) |
| CCOP(=S)(OCC)SCc1c(C)c(C)c(CSP(=S)(OCC)OCC)c(C)c1C | 1% | -11% | -4.3% | -4% | -2% | -3.75% | -8% | 2% | -12.2% | 1% | -10% | 45% | -4% | -4% | -0.65% | 2% | -5% | 8.8% |
| CC(=O)NC1C(O[C@H]2CC[C@@]3(C)C(CC[C@]4(C)C3CC=C3C5CC(C)(C)CC[C@]5(C(=O)O)CCC34C)C2(C)C)OC(CO)C(O)C1O (stereo not given in full) | 42% | 98% (active) | 91% (active) | 69% | 99% (active) | 92.8% (active) | 44% | 99% (active) | 90.2% (active) | 74% (active) | 99% (active) | 91% (active) | 77% (active) | 98% (active) | 91.2% (active) | 48% | 99% (active) | 90% (active) |
| CC1=CC(=C2C=CC(=[N+](C)C)C=C2)C=C(C)S1 | 21% | 72% (active) | 55.6% | 10% | 91% (active) | 71.6% (active) | 9% | 94% (active) | 87.3% (active) | 7% | 82% (active) | 77.7% (active) | -2% | 96% (active) | 87.7% (active) | 11% | 90% (active) | 87% (active) |
| Cc1cc2c(cc1O)C(C)(C)CCC2(C)C | 8% | 70% (active) | -6.9% | -1% | 77% (active) | 97.2% (active) | 1% | 78% (active) | 47.9% | 9% | 90% (active) | 52.8% | 0% | 83% (active) | 96.8% (active) | -2% | 62% | 97.3% (active) |
| COC1OCCC[CH]1[Hg][Cl] (stereo not given) | 98% (active) | 99% (active) | 99.2% (active) | 100% (active) | 99% (active) | 99.3% (active) | 99% (active) | 99% (active) | 99.5% (active) | 99% (active) | 99% (active) | 99.3% (active) | 99% (active) | 99% (active) | 99.5% (active) | 99% (active) | 99% (active) | 99.2% (active) |
| O=C1C=Cc2ccccc2C1=O | 29% | 87% (active) | 83.6% (active) | 32% | 95% (active) | 88.8% (active) | 30% | 72% (active) | 88.2% (active) | 18% | 87% (active) | 46.3% | 36% | 97% (active) | 91.9% (active) | 31% | 96% (active) | 94.9% (active) |
